# In all, about 5,500 compounds went through this assay and about 2,000 (36%) were called active. Inconclusive results (about 18%) are left out. The list shows a part of the results. Unmarked numbers belong to inactive results. Cut-off read from the data, not from the text of the source: active = normalized growth mostly below about 0.91 (no sharp cut-off); inconclusive = no clear call, values can overlap the other calls; inactive = mostly above about 0.92.
# Assay: chemical genetic growth profiling, strain panel (AID 1159580);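 note: tested at 20 µM; growth read once vehicle control cultures reached saturation at 30 °C; 1 = growth at the plate median or of vehicle wells; lower values mean less growth of the strain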
# Details: S. cerevisiae deletion strains, growth OD
# [1] = locus YAL013W, strain DEP1, stronger effect = lower value
# [2] = locus YBR229C, strain ROT2, stronger effect = lower value
# [3] = locus YDL101C, strain DUN1, stronger effect = lower value
# [4] = locus YDL134C, strain PPH21, stronger effect = lower value
# [5] = locus YDR150W, strain NUM1, stronger effect = lower value
# [6] = locus YEL061C, strain CIN8, stronger effect = lower value
# [7] = locus YGR078C, strain PAC10, stronger effect = lower value
# [8] = locus YHR030C, strain SLT2, stronger effect = lower value
# [9] = locus YHR087W, strain rtc3, stronger effect = lower value
# [10] = locus YJL187C, strain SWE1, stronger effect = lower value
# [11] = locus YJR043C, strain POL32, stronger effect = lower value
# [12] = locus YJR075W, strain HOC1, stronger effect = lower value
# [13] = locus YLR039C, strain RIC1, stronger effect = lower value
# [14] = locus YLR058C, strain SHM2 (second series), stronger effect = lower value
# [15] = locus YLR085C, strain ARP6, stronger effect = lower value
# [16] = locus YLR262C, strain YPT6, stronger effect = lower value
# [17] = locus YML094W, strain GIM5, stronger effect = lower value
# [18] = locus YMR219W, strain ESC1, stronger effect = lower value
# [19] = locus YMR263W, strain SAP30, stronger effect = lower value
# [20] = locus YNL153C, strain GIM3, stronger effect = lower value
# [21] = locus YNL298W, strain CLA4 (second series), stronger effect = lower value
# [22] = locus YNL322C, strain KRE1, stronger effect = lower value
# [23] = locus YNR030W, strain Alg12, stronger effect = lower value
# [24] = locus YPL055C, strain LGE1, stronger effect = lower value
# [25] = locus YPL241C, strain CIN2, stronger effect = lower value
# [26] = locus YPR135W, strain CTF4, stronger effect = lower value
compound,measurement,setting,value
O=C1C2C3C=CC(C3)C2C(=O)N1c1ccc(F)c(F)c1 (stereo unspecified),normalized growth,[1],1.01
same,normalized growth,[2],1.03
same,normalized growth,"locus YCL061C, strain MRC1, stronger effect = lower value",0.986
same,normalized growth,[3],0.993
same,normalized growth,[4],0.999
same,normalized growth,[5],0.997
same,normalized growth,[6],1.03
same,normalized growth,[7],0.994
same,normalized growth,[8],1.01
same,normalized growth,[9],0.995
same,normalized growth,[10],1.01
same,normalized growth,[11],0.957
same,normalized growth,[12],1.01
same,normalized growth,"locus YKL190W, strain CNB1, stronger effect = lower value",0.99
same,normalized growth,[13],0.995
same,normalized growth,[14],0.981
same,normalized growth,[15],1.06
same,normalized growth,[16],0.992
same,normalized growth,[17],1.01
same,normalized growth,[18],1
same,normalized growth,[19],1
same,normalized growth,[20],0.983
same,normalized growth,[21],0.982
same,normalized growth,[22],1.02
same,normalized growth,[23],1.02
same,normalized growth,[24],1.06
same,normalized growth,[25],0.994
same,normalized growth,[26],0.975
O=C1CSCC(=O)N1c1ccc(F)c(Cl)c1,normalized growth,[1],0.993
same,normalized growth,[2],0.994
same,normalized growth,[3],1
same,normalized growth,[4],0.99
same,normalized growth,[5],0.935
same,normalized growth,[6],0.984
same,normalized growth,[7],0.994
same,normalized growth,"locus YGR229C, strain SMI1, stronger effect = lower value",0.985
same,normalized growth,[8],0.996
same,normalized growth,[9],0.981
same,normalized growth,[10],1
same,normalized growth,[11],0.925
same,normalized growth,[12],0.989
same,normalized growth,[13],1.02
same,normalized growth,[14],1
same,normalized growth,[15],0.978
same,normalized growth,[16],0.995
same,normalized growth,[17],0.992
same,normalized growth,[18],1
same,normalized growth,[19],0.994
same,normalized growth,[20],0.997
same,normalized growth,[21],0.998
same,normalized growth,[22],0.979
same,normalized growth,[23],0.281 (active)
same,normalized growth,[24],0.97
same,normalized growth,[25],0.378 (active)
same,normalized growth,[26],1
CC1=CC(=O)N(c2ccc(OC(F)(F)F)cc2)C1=O,normalized growth,"locus YAR019C, strain CDC15, stronger effect = lower value",0.852 (active)
same,normalized growth,"locus YBL105C, strain PKC1, stronger effect = lower value",0.873 (active)
same,normalized growth,"locus YBR135W, strain CKS1, stronger effect = lower value",0.857 (active)
same,normalized growth,"locus YBR136W, strain MEC1, stronger effect = lower value",0.87 (active)
same,normalized growth,"locus YBR160W, strain CDC28, stronger effect = lower value",0.873 (active)
same,normalized growth,"locus YDL017W, strain CDC7, stronger effect = lower value",0.872 (active)
same,normalized growth,"locus YDL028C, strain MPS1, stronger effect = lower value",0.857 (active)
same,normalized growth,[3],0.869 (active)
same,normalized growth,"locus YDL108W, strain KIN28, stronger effect = lower value",0.868 (active)
same,normalized growth,"locus YDL132W, strain cdc53, stronger effect = lower value",0.847 (active)
same,normalized growth,"locus YDL214C, strain PRR2, stronger effect = lower value",0.467 (active)
same,normalized growth,"locus YDR052C, strain DBF4, stronger effect = lower value",0.883 (active)
same,normalized growth,"locus YDR054C, strain cdc34, stronger effect = lower value",0.853 (active)
same,normalized growth,"locus YDR226W, strain ADK1, stronger effect = lower value",0.862 (active)
same,normalized growth,"locus YDR477W, strain SNF1, stronger effect = lower value",0.377 (active)
same,normalized growth,"locus YER123W, strain YCK3, stronger effect = lower value",0.281 (active)
same,normalized growth,"locus YER133W, strain GLC7, stronger effect = lower value",0.339 (active)
same,normalized growth,"locus YFL009W, strain cdc4, stronger effect = lower value",0.849 (active)
same,normalized growth,"locus YFL029C, strain CAK1, stronger effect = lower value",0.837 (active)
same,normalized growth,"locus YFR003C, strain YPI1, stronger effect = lower value",0.878 (active)
same,normalized growth,"locus YFR019W, strain FAB1, stronger effect = lower value",0.512 (active)
same,normalized growth,"locus YFR028C, strain CDC14, stronger effect = lower value",0.865 (active)
same,normalized growth,"locus YGR040W, strain KSS1, stronger effect = lower value",0.384 (active)
same,normalized growth,"locus YGR052W, strain FMP48, stronger effect = lower value",0.421 (active)
same,normalized growth,"locus YGR092W, strain DBF2, stronger effect = lower value",0.217 (active)
same,normalized growth,[8],0.283 (active)
same,normalized growth,"locus YHR079C, strain IRE1, stronger effect = lower value",0.35 (active)
same,normalized growth,"locus YHR082C, strain KSP1, stronger effect = lower value",0.316 (active)
same,normalized growth,"locus YHR205W, strain SCH9, stronger effect = lower value",0.331 (active)
same,normalized growth,"locus YIL147C, strain SLN1, stronger effect = lower value",0.873 (active)
same,normalized growth,"locus YJL095W, strain BCK1, stronger effect = lower value",0.302 (active)
same,normalized growth,"locus YJL128C, strain PBS2, stronger effect = lower value",0.9
same,normalized growth,"locus YJL157C, strain FAR1, stronger effect = lower value",0.487 (active)
same,normalized growth,"locus YJR016C, strain ILV3, stronger effect = lower value",0.862 (active)
same,normalized growth,"locus YJR066W, strain TOR1 (second series), stronger effect = lower value",0.39 (active)
same,normalized growth,"locus YJR066W, strain TOR1, stronger effect = lower value",0.272 (active)
same,normalized growth,"locus YKL048C, strain ELM1, stronger effect = lower value",0.556 (active)
same,normalized growth,"locus YKL067W, strain YNK1, stronger effect = lower value",0.509 (active)
same,normalized growth,"locus YKL101W, strain HSL1, stronger effect = lower value",0.494 (active)
same,normalized growth,"locus YKL193C, strain SDS22, stronger effect = lower value",0.863 (active)
same,normalized growth,"locus YKL203C, strain TOR2, stronger effect = lower value",0.382 (active)
same,normalized growth,"locus YLR113W, strain HOG1, stronger effect = lower value",0.336 (active)
same,normalized growth,"locus YLR133W, strain CKI1, stronger effect = lower value",0.531 (active)
same,normalized growth,"locus YLR403W, strain SFP1, stronger effect = lower value",0.326 (active)
same,normalized growth,"locus YML070W, strain DAK1, stronger effect = lower value",0.401 (active)
same,normalized growth,"locus YMR001C, strain CDC5, stronger effect = lower value",0.854 (active)
same,normalized growth,"locus YMR205C, strain PFK2 (second series), stronger effect = lower value",0.563 (active)
same,normalized growth,"locus YMR277W, strain FCP1, stronger effect = lower value",0.868 (active)
same,normalized growth,"locus YNL006W, strain LST8, stronger effect = lower value",0.885 (active)
same,normalized growth,"locus YNL020C, strain ARK1, stronger effect = lower value",0.558 (active)
same,normalized growth,"locus YNL161W, strain CBK1, stronger effect = lower value",0.865 (active)
same,normalized growth,"locus YNL183C, strain NPR1, stronger effect = lower value",0.201 (active)
same,normalized growth,"locus YNL207W, strain RIO2, stronger effect = lower value",0.847 (active)
same,normalized growth,"locus YNL222W, strain SSU72, stronger effect = lower value",0.864 (active)
same,normalized growth,"locus YNL307C, strain MCK1 (second series), stronger effect = lower value",0.413 (active)
same,normalized growth,"locus YOL078W, strain AVO1, stronger effect = lower value",0.858 (active)
same,normalized growth,"locus YOL136C, strain PFK27, stronger effect = lower value",0.436 (active)
same,normalized growth,"locus YOR061W, strain CKA2, stronger effect = lower value",0.576 (active)
same,normalized growth,"locus YOR119C, strain RIO1, stronger effect = lower value",0.384 (active)
same,normalized growth,"locus YOR231W, strain MKK1, stronger effect = lower value",0.4 (active)
same,normalized growth,"locus YOR329C, strain SCD5, stronger effect = lower value",0.869 (active)
same,normalized growth,"locus YPL031C, strain PHO85, stronger effect = lower value",0.311 (active)
same,normalized growth,"locus YPL153C, strain RAD53, stronger effect = lower value",0.372 (active)
same,normalized growth,"locus YPL204W, strain HRR25, stronger effect = lower value",0.391 (active)
same,normalized growth,"locus YPL209C, strain IPL1, stronger effect = lower value",0.862 (active)
same,normalized growth,"locus YPL256C, strain CLN2, stronger effect = lower value",0.33 (active)
same,normalized growth,"locus YPR025C, strain CCL1, stronger effect = lower value",0.855 (active)
same,normalized growth,"locus YPR106W, strain ISR1, stronger effect = lower value",0.901
same,normalized growth,"locus YPR111W, strain DBF20, stronger effect = lower value",0.907
same,normalized growth,"strain NNK1, stronger effect = lower value",0.893
same,normalized growth,"strain TSCII, stronger effect = lower value",0.859 (active)
